# Assay outcomes (PubChem BioAssay)
# TEAD-YAP inh: TEAD-YAP interaction inhibition | 640,000 compounds, 1.4% hits | HEK-TIYL cells, TEAD-Gal4/YAP UAS-luciferase luminescence | inhibition, % at 9.12 µM | AID 1259422; in the data active = inhibition above about 32%;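 note: 0% = median of test compound wells and 100% = reference inhibitor wells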
# MITF primary: human MITF inhibition, primary screen; O75030; AlphaScreen MITF homodimerization, bead proximity signal; inhibition, % at 2.6 µM; 650,000 compounds, 0.91% hits; AID 1259374; in the data active = inhibition above about 50%;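 note: 0% = vehicle wells with protein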
# FBW7 act: human FBW7 E3 ligase activation, primary screen; Q969H0; AlphaScreen FBW7–phospho-cyclin E peptide binding, activator screen; normalized activity (activation), % at 26.1 µM; 650,000 compounds, 0.13% hits; AID 1259310; in the data active = normalized activity above about 1.9%;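 note: purified mutant Fbw7 with reduced substrate affinity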
# Target sequence (Q969H0 whole entry, looked up): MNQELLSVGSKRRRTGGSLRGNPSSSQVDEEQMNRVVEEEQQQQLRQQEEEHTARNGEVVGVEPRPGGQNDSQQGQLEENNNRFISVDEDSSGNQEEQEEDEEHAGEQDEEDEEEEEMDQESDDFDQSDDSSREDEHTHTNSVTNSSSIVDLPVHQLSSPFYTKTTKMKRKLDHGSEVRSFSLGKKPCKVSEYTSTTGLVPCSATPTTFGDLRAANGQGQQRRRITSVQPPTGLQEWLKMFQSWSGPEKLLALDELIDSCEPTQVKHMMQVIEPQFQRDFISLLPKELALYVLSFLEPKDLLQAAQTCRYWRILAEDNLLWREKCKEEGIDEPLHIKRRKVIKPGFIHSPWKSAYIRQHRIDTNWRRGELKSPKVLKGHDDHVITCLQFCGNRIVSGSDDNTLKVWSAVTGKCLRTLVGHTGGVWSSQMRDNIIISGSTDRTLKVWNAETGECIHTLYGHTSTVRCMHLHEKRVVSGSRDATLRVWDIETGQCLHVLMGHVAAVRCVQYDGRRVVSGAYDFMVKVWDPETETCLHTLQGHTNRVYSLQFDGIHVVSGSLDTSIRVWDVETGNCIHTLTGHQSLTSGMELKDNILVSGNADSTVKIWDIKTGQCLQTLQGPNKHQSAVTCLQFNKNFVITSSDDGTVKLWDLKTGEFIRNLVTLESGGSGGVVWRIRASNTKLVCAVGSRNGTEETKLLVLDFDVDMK
# GPR151 ag: activates the human receptor GPR151 | Q8TDV0 | PathHunter beta-arrestin GPR151 cells, luminescence | activation, % at 11.2 µM | 650,000 compounds, 1% hits | AID 1508602; in the data active = activation above about 4.9%;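 note: 0% = median of compound wells and 100% = cells with positive control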
# * = called active by the depositor. In the library only some 3.5% were active in any assay of this set; here they are far more common.
SMILES,TEAD-YAP inh,MITF primary,FBW7 act,GPR151 ag
O=C(NCC1(O)CCCCC1)c1cc(COc2ccc(F)cc2Cl)on1,2,-19,0,-1
CNC(=O)c1ccnc(Nc2cc(Nc3ccccc3C(=O)NC)c(C(F)(F)F)cn2)c1,85*,1,0,-1
O=C(CSc1nc2ccccc2c(=O)n1CC1CCCO1)NC1CCCC1 (stereo unspecified),-5,1,0,-1
CC(C)C[C@@H](NC(=O)[C@H](Cc1ccccc1)NC(=O)c1cnccn1)B(O)O,62*,-8,0,2
NC(=S)N/N=C/c1cc([N+](=O)[O-])ccc1O,-6,100*,-1,-2
Cc1nc(CN2CCN(C(=O)CCl)CC2)cs1,48*,4,0,4
Fc1ccccc1N1CCN(C(c2ccccc2)c2nnnn2CC2CCCO2)CC1 (stereo unspecified),2,3,0,-1
Cc1ccc(-c2cn3ccccc3n2)cc1C,59*,6,0,-8
CCOC(=O)C1CCN(C(=O)Nc2ccc(NC(=O)C3CCN(C(=O)OCC)CC3)cc2)CC1,-3,4,6.1*,1
Cn1cnnc1SCC(=O)Nc1ccc(C(N)=O)cc1,33*,10,0,-1
N#C/C(=C\c1ccc(N2CCOCC2)cc1)c1[nH]nc(N)c1C#N,39*,18,0,-2
CCc1c(C)nc2sc(C(=O)c3ccc(Br)cc3)c(N)c2c1C,1,-13,0,0
CC(=O)Nc1ccc(NC(=O)CN(c2ccc(C(C)C)cc2)S(C)(=O)=O)cc1,-47,-14,0,-1
COc1ccc(N2CCN(c3ncnc4c3cnn4C)CC2)cc1,-4,0,0,0
N#Cc1ccc(C=Nc2ccccc2C(N)=O)cc1,-7,9,0,1
COc1ccc(CCN=Cc2cccc([N+](=O)[O-])c2)cc1OC,3,29,0,0
O=c1c(O)c(-c2cc(O)c(O)c(O)c2)oc2cc(O)ccc12,2,78*,0,3
O=C(Nc1nccs1)c1cc(Br)c(Br)s1,-56,9,0,-1
O=C(O)C1Nc2c(C(=O)N3CCCC3)cccc2C2C=CCC12 (stereo unspecified),10,80*,-1,0
COc1ccc(OC)c(Nc2cc(C)nc3nc(C)nn23)c1,34*,2,0,0
COc1ccccc1NC(=O)Cn1cnc2sc(C(=O)N3CCN(c4ccccc4OC)CC3)c(C)c2c1=O,10,14,2.1*,-1
O=C(CN1CCN(c2ccccc2)CC1)Nc1c2c(nc3c1CCC3)CCCC2,-6,2,0,0
Cc1c(C(=O)Nc2ccc(Oc3ccccc3)cc2)sc2ncn(CC(=O)Nc3ccc(C(C)C)cc3)c(=O)c12,1,8,0,0
O=C(COC(=O)c1ccc([N+](=O)[O-])o1)Nc1cccc(C(F)(F)F)c1,4,-1,0,0
COc1cccc(Cn2c(=O)n(CCCCC(=O)NCc3ccco3)c(=O)c3ccccc32)c1,48*,3,0,-1
SMILES,TEAD-YAP inh,MITF primary,FBW7 act,GPR151 ag
COc1ccccc1NC(=S)N/N=C/c1ccc2c(c1)OCCO2,61*,-11,0,-1
CCCCn1c(=O)[nH]c(=O)c2c1nc(-c1ccc(C)c([N+](=O)[O-])c1)n2CC,-11,11,0,0
CN1CCN(c2ncc(-c3cccc(O)c3)n3ccnc23)CC1,-24,3,0,0
COc1ccc(NC2=CC(=O)CCC2)cc1,8,4,0,-1
COC(=O)c1nn(-c2ccc3c(c2)CCN3C(C)=O)cc1O,94*,-2,0,-10
NC1=NC(=Nc2ccc(N3CCOCC3)cc2)c2ccccc21,48*,-12,0,0
CC1CC(C)CN(c2ncnc3c2cnn3-c2ccc(Cl)cc2)C1 (stereo unspecified),34*,-12,0,1
CCc1ccccc1N(CC(=O)Nc1ccccc1)S(C)(=O)=O,-8,10,0,0
CCCCC(=O)NC(c1ccc(N(C)C)cc1)c1ccc2cccnc2c1O (stereo unspecified),75*,22,-2,-1
CCn1ccnc1CN1CCN(Cc2ccc(C)cc2)C(CCO)C1 (stereo unspecified),1,21,0,3
Cc1nn(C)c(C)c1-c1nc(NCCN2CCOCC2)c2ncn(-c3ccccc3)c2n1,21,18,0,0
COC(=O)c1ccc(C2C3=C(CC(c4ccc(F)cc4)CC3=O)Nc3ccccc3N2C(=O)C2CC2)cc1 (stereo unspecified),0,-3,0,-1
CCCC(=O)Nc1ccc(-c2nc3cccnc3s2)cc1,15,9,0,-2
COc1ccc2sc(N(Cc3cccnc3)C(=O)c3cccc(C)c3)nc2c1,40*,-9,0,2
